Our source for the inhibition values is ChEMBL document CHEMBL3433997, “St. Jude Leishmania screening dataset” (2016).

Each structure is given as a SMILES string.

One test concerns the target Hexose transporter 1 (Plasmodium falciparum) (UniProt O97467). Nature of the test: ST_JUDE_LEISH: Cytotoxicity at 2uM final concentration against transgenic Leishmania Mexicana promastigotes LmPfHT that are glucose transport deficient and complemented with the Plasmodium falciparum hexose transporter. Activity is measured by DNA content using SYBR green in vitro. The test is classed as functional.
As for `COc1ccc(C=NN=c2cc(C)[nH]c3ccccc23)c(OC)c1`, the inhibition (commonly the change of the read-out against control, counted positive when it falls) was found to be 66%.

Take `COc1ccc(-c2ccc(NC(=O)c3cccc(C#N)c3)cc2)cc1CN1CCN(C)CC1`: the inhibition was 6.51%.

In the case of `COc1ccccc1C(C)NCC(=O)Nc1cccc(C(=O)Nc2cccc(C(F)(F)F)c2)c1` (stereo not given), the inhibition was -0.5%.

Turning to `CCCNC(=O)c1ccc(N2CCC(c3ccccc3C)CC2)nc1`, the inhibition was determined as 0.25%.

With `CN1CCCc2cc(NC(=O)c3cc(-c4ccc(Cl)cc4)cs3)ccc2C1`, the inhibition stood at 0.77%.

Regarding `COc1ccc(-c2c3c(=O)n(C)c(=O)n(C)c3c3nnc4ccccc4n23)cc1`, the inhibition turned out to be 1.06%.

`Fc1ccc2[nH]c(-c3ccc(-c4ccc(CNCCc5ccncc5)cc4)s3)nc2c1`: the inhibition came to 4.96%.

As to `COc1cc(Cc2cnc(N)nc2N)cc(OCCCc2cc(OCc3ccccc3)no2)c1OC`, the inhibition was found to be 8.52%.

Take `O=C(/C=C/c1ccc(Cl)c(Cl)c1)N1CCC(CCN2CCC(c3nc4cc(O)ccc4[nH]3)CC2)CC1`: the inhibition amounted to 0.59%.

For the molecule `O=C(c1ccc(O)c(-c2cc(Cl)cc(Cl)c2)c1)N(CCO)CCO`, the inhibition was 1.98%.

As to `CN(C)CCCn1cncc1-c1ccc2ncnc(Nc3ccc(OCc4ccccc4)cc3)c2c1`, the inhibition amounted to 6.87%.

In the case of `Cc1ccc(CNC(=O)[C@H](Cc2ccccc2)Nc2cc(C)nc(NCc3ccccc3C)n2)cc1`, the inhibition was 5.01%.

`CC(C)CC(=O)N1CCNC[C@@H]1C(=O)NCCSCc1c(F)cccc1Cl`: the inhibition is 5.07%.

Turning to `COc1ccc(Br)cc1C1C2C(=O)N(c3ccc(Br)cc3)C(=O)C2C2(C(=O)O)CC(OCc3ccccc3)CN12` (stereo not given), the inhibition is 12%.

Turning to `CCC(CC)(Cc1ccccc1)NC(=O)[C@H](Cc1ccc(OC)c(OC)c1)Nc1ccc(C#N)c2ccccc12`, the inhibition came out at 2.31%.

`O=C(NC1CCN(Cc2ccccc2)CC1)c1ccc(CNC2CCN(Cc3ccccc3)CC2)cc1`: the inhibition came out at 3.94%.

On to `COc1c(C2CCN(CCCCNC(=O)c3cc(-c4ccc(C#N)cc4)n[nH]3)CC2)ccc2c1CCCC2`, for which the inhibition amounted to 0.62%.

Regarding `O=C(NCc1ccc(F)cc1)Nc1cccc(-c2ccc(-c3nc4ccccc4[nH]3)cc2)c1`, the inhibition was determined as 0.3%.

`COC(=O)Cn1c(C2CCN(CC3CCC(NC(=O)/C=C/c4ccc(Cl)c(Cl)c4)CC3)CC2)nc2ccccc21` (stereo not given): the inhibition amounted to 0.18%.

In the case of `CCNC(=O)N[C@@H]1CN[C@@H](C#Cc2cc3c(Nc4ccc(OCc5cccc(F)c5)c(Cl)c4)ncnc3s2)C1`, the inhibition was -1.15%.

`NC1CCN(Cc2cccc(-c3ccc(-c4nc5cc(F)ccc5[nH]4)cc3)c2)C1` (stereo not given): the inhibition was 1.25%.

For the molecule `Cc1[nH]c(C)c(-c2ccc(Oc3ccc(F)cc3)cc2)c(=O)c1Br`, the inhibition stood at 4.31%.

Take `COc1cc(C(=O)NC2CC(C)(C)NC(C)(C)C2)ccc1-c1cc2cc(Cl)c(Cl)cc2[nH]1`: the inhibition was -0.26%.

Take `CN1CCC(NCc2cccc(-c3ccc(S(=O)(=O)NCc4ccccc4)cc3)c2)CC1`: the inhibition was 7.9%.

For the molecule `CC1CCCCC1N(C)C1CCN(CCCNC(=O)C=Cc2ccccc2Cl)CC1` (stereo not given), the inhibition is -0.24%.

Consider `Cc1cc(OCCCNC(=N)c2ccc3ccccc3c2)c(C(C)C)cc1Cl`, for which the inhibition is 2.39%.

Take `O=C(Nc1ccccc1)c1c[nH]cn1`: the inhibition came to 2.14%.

As for `Cc1nc2ccc(Nc3nccc(-c4c(-c5cccc(NC(=O)c6c(F)cccc6F)c5)nn5ccccc45)n3)cc2nc1C`, the inhibition was 4.37%.

`NC1(C(=O)O)Cc2ccc(Cl)cc2C1` (stereo not given): the inhibition amounted to 2.95%.

Consider `O=C(C=Cc1ccc(Cl)c(Cl)c1)NCCCCCN1CCC(CCCNS(=O)(=O)c2cccc(C(F)(F)F)c2)CC1`, for which the inhibition is -1.72%.

On to `CC(C)OC(=O)c1ccccc1S(N)(=O)=O`, for which the inhibition worked out at 12.7%.

Regarding `Cc1cc(C(F)(F)F)n2nc(C(=O)N(C)Cc3cncn3Cc3ccc(F)cc3)cc2n1`, the inhibition was determined as 1.29%.

For `O=C(Nc1ccc(Cl)cc1)N(CC1CC2CCC(C1)N2Cc1ccc(C(F)(F)F)cc1)c1ccc(N2CCOCC2)c(F)c1` (stereo not given), the inhibition turned out to be 5.58%.

With `CN1CCC(c2ccc(NC(=O)c3ccc(-c4cccc(C(F)(F)F)c4)o3)cc2)CC1`, the inhibition turned out to be 1.69%.

Take `Cc1cc2cc(/C=C/C(=O)NC3CCC(CCN4CCc5ccc(C#N)cc5CC4)CC3)ccc2[nH]1` (stereo not given): the inhibition came to 7.95%.

Take `O=C(Nc1ccc(-c2nc3cc4ccccc4cc3[nH]2)cc1)c1cccc(Br)c1`: the inhibition was determined as 1.07%.

With `CC(=O)Nc1ccc(COc2ccc(Nc3ccnc4cc(-c5ccccn5)ccc34)cc2)cc1`, the inhibition was 1.28%.

With `FC(F)(F)c1cc(C(F)(F)F)c2cc(CNCCCNc3nc4ccccc4[nH]3)[nH]c2c1`, the inhibition turned out to be 0.32%.

As to `Cc1cccc(CCNC(=O)c2cc(Br)cc(N3CCN(c4ccncc4)CC3)c2)c1`, the inhibition is 2.44%.

Regarding `c1cc(-c2ccc(CNCCc3ccncc3)cc2)cc(-c2nc3ccccc3[nH]2)c1`, the inhibition turned out to be 0.82%.

The next test addresses Glucose transporter (Leishmania mexicana) (UniProt O61059). In words: ST_JUDE_LEISH: Cytotoxicity at 2uM final concentration against transgenic Leishmania Mexicana promastigotes LmGT2 that are glucose transport deficient and complemented with the L. Mexicana glucose transporter 2. Activity is measured by DNA content using SYBR green in vitro. The test is classed as functional.
On to `COc1ccc(C=NN=c2cc(C)[nH]c3ccccc23)c(OC)c1`, for which the inhibition amounted to 55.3%.

For the molecule `COc1ccc(-c2ccc(NC(=O)c3cccc(C#N)c3)cc2)cc1CN1CCN(C)CC1`, the inhibition came out at 1.6%.

For the molecule `COc1ccccc1C(C)NCC(=O)Nc1cccc(C(=O)Nc2cccc(C(F)(F)F)c2)c1` (stereo not given), the inhibition came to 4.16%.

As to `CCCNC(=O)c1ccc(N2CCC(c3ccccc3C)CC2)nc1`, the inhibition was found to be 0.97%.

As for `CN1CCCc2cc(NC(=O)c3cc(-c4ccc(Cl)cc4)cs3)ccc2C1`, the inhibition is 1.79%.

Turning to `COc1ccc(-c2c3c(=O)n(C)c(=O)n(C)c3c3nnc4ccccc4n23)cc1`, the inhibition was 1.3%.

On to `Fc1ccc2[nH]c(-c3ccc(-c4ccc(CNCCc5ccncc5)cc4)s3)nc2c1`, for which the inhibition is 7.86%.

Take `COc1cc(Cc2cnc(N)nc2N)cc(OCCCc2cc(OCc3ccccc3)no2)c1OC`: the inhibition stood at 8.73%.

Take `O=C(/C=C/c1ccc(Cl)c(Cl)c1)N1CCC(CCN2CCC(c3nc4cc(O)ccc4[nH]3)CC2)CC1`: the inhibition is -0.62%.

As for `O=C(c1ccc(O)c(-c2cc(Cl)cc(Cl)c2)c1)N(CCO)CCO`, the inhibition amounted to 3.14%.

`CN(C)CCCn1cncc1-c1ccc2ncnc(Nc3ccc(OCc4ccccc4)cc3)c2c1`: the inhibition came out at 7.01%.

For `Cc1ccc(CNC(=O)[C@H](Cc2ccccc2)Nc2cc(C)nc(NCc3ccccc3C)n2)cc1`, the inhibition was determined as 2.6%.

In the case of `CC(C)CC(=O)N1CCNC[C@@H]1C(=O)NCCSCc1c(F)cccc1Cl`, the inhibition was 4.3%.

Regarding `COc1ccc(Br)cc1C1C2C(=O)N(c3ccc(Br)cc3)C(=O)C2C2(C(=O)O)CC(OCc3ccccc3)CN12` (stereo not given), the inhibition worked out at 10.2%.

Turning to `CCC(CC)(Cc1ccccc1)NC(=O)[C@H](Cc1ccc(OC)c(OC)c1)Nc1ccc(C#N)c2ccccc12`, the inhibition amounted to 3.47%.

Consider `O=C(NC1CCN(Cc2ccccc2)CC1)c1ccc(CNC2CCN(Cc3ccccc3)CC2)cc1`, for which the inhibition was 4.42%.

In the case of `COc1c(C2CCN(CCCCNC(=O)c3cc(-c4ccc(C#N)cc4)n[nH]3)CC2)ccc2c1CCCC2`, the inhibition amounted to 1.75%.

For the molecule `O=C(NCc1ccc(F)cc1)Nc1cccc(-c2ccc(-c3nc4ccccc4[nH]3)cc2)c1`, the inhibition is -0.44%.

Consider `COC(=O)Cn1c(C2CCN(CC3CCC(NC(=O)/C=C/c4ccc(Cl)c(Cl)c4)CC3)CC2)nc2ccccc21` (stereo not given), for which the inhibition is 2.43%.

For `CCNC(=O)N[C@@H]1CN[C@@H](C#Cc2cc3c(Nc4ccc(OCc5cccc(F)c5)c(Cl)c4)ncnc3s2)C1`, the inhibition was -0.46%.

For the molecule `NC1CCN(Cc2cccc(-c3ccc(-c4nc5cc(F)ccc5[nH]4)cc3)c2)C1` (stereo not given), the inhibition is -0.29%.

`Cc1[nH]c(C)c(-c2ccc(Oc3ccc(F)cc3)cc2)c(=O)c1Br`: the inhibition was 2.46%.

Turning to `COc1cc(C(=O)NC2CC(C)(C)NC(C)(C)C2)ccc1-c1cc2cc(Cl)c(Cl)cc2[nH]1`, the inhibition worked out at 2.02%.

With `CN1CCC(NCc2cccc(-c3ccc(S(=O)(=O)NCc4ccccc4)cc3)c2)CC1`, the inhibition was 10.3%.

With `CC1CCCCC1N(C)C1CCN(CCCNC(=O)C=Cc2ccccc2Cl)CC1` (stereo not given), the inhibition was -0.58%.

With `Cc1cc(OCCCNC(=N)c2ccc3ccccc3c2)c(C(C)C)cc1Cl`, the inhibition is -0.77%.

`O=C(Nc1ccccc1)c1c[nH]cn1`: the inhibition is -0.23%.

For the molecule `Cc1nc2ccc(Nc3nccc(-c4c(-c5cccc(NC(=O)c6c(F)cccc6F)c5)nn5ccccc45)n3)cc2nc1C`, the inhibition was -1.39%.

In the case of `NC1(C(=O)O)Cc2ccc(Cl)cc2C1` (stereo not given), the inhibition was 3.62%.

`O=C(C=Cc1ccc(Cl)c(Cl)c1)NCCCCCN1CCC(CCCNS(=O)(=O)c2cccc(C(F)(F)F)c2)CC1`: the inhibition came to 2.46%.

Regarding `CC(C)OC(=O)c1ccccc1S(N)(=O)=O`, the inhibition was determined as 7.97%.

For `Cc1cc(C(F)(F)F)n2nc(C(=O)N(C)Cc3cncn3Cc3ccc(F)cc3)cc2n1`, the inhibition was 1.49%.

Regarding `O=C(Nc1ccc(Cl)cc1)N(CC1CC2CCC(C1)N2Cc1ccc(C(F)(F)F)cc1)c1ccc(N2CCOCC2)c(F)c1` (stereo not given), the inhibition stood at 8.78%.

As for `CN1CCC(c2ccc(NC(=O)c3ccc(-c4cccc(C(F)(F)F)c4)o3)cc2)CC1`, the inhibition came out at 1.19%.

As to `Cc1cc2cc(/C=C/C(=O)NC3CCC(CCN4CCc5ccc(C#N)cc5CC4)CC3)ccc2[nH]1` (stereo not given), the inhibition was found to be 8.66%.

As for `O=C(Nc1ccc(-c2nc3cc4ccccc4cc3[nH]2)cc1)c1cccc(Br)c1`, the inhibition amounted to 5.72%.

Consider `CC(=O)Nc1ccc(COc2ccc(Nc3ccnc4cc(-c5ccccn5)ccc34)cc2)cc1`, for which the inhibition worked out at 1.17%.

`FC(F)(F)c1cc(C(F)(F)F)c2cc(CNCCCNc3nc4ccccc4[nH]3)[nH]c2c1`: the inhibition is -1.92%.

In the case of `Cc1cccc(CCNC(=O)c2cc(Br)cc(N3CCN(c4ccncc4)CC3)c2)c1`, the inhibition was 1.78%.

As to `c1cc(-c2ccc(CNCCc3ccncc3)cc2)cc(-c2nc3ccccc3[nH]2)c1`, the inhibition is 3.55%.
